Source: PubChem BioAssay (The Scripps Research Institute Molecular Screening Center)
In the library only some 2.6% were active in any assay of this set; here they are far more common.
Fam108B inh – blocks mouse Fam108B hydrolase in RBBP9 counter-screen. inhibition, % at 9.51 µM. recombinant Fam108B, FP-Rh probe fluorescence polarization. 0.33% of 300,000 active;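 active means inhibition above the screen mean inhibition plus 3 SD, computed separately per campaign, cut at about 18% in these data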;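 further: inhibitors lower polarization as less probe binds the enzyme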
PRMT1 FP inh – inhibitors of human PRMT1. recombinant PRMT1, activity-based probe fluorescence polarization. AID 652257. 1.3% of 370,000 active. inhibition, % at 2.79 µM. Q99873;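 active means inhibition above about 21% made by adding two undisclosed values, limit read from the data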
PAD4 FP inh – inhibitors of human PAD4; Q9UM07; recombinant PAD4, RCA probe fluorescence polarization; inhibition, % at 6.36 µM; 0.41% of 330,000 active; AID 485272;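 active means percent inhibition above a cutoff equal to the mean of all tested compounds plus 3 SD, cut at about 15% in these data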;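 further: 0% = PAD4 with RCA probe and DMSO and 100% = probe without PAD4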
Target sequence (Q9UM07 whole entry, looked up): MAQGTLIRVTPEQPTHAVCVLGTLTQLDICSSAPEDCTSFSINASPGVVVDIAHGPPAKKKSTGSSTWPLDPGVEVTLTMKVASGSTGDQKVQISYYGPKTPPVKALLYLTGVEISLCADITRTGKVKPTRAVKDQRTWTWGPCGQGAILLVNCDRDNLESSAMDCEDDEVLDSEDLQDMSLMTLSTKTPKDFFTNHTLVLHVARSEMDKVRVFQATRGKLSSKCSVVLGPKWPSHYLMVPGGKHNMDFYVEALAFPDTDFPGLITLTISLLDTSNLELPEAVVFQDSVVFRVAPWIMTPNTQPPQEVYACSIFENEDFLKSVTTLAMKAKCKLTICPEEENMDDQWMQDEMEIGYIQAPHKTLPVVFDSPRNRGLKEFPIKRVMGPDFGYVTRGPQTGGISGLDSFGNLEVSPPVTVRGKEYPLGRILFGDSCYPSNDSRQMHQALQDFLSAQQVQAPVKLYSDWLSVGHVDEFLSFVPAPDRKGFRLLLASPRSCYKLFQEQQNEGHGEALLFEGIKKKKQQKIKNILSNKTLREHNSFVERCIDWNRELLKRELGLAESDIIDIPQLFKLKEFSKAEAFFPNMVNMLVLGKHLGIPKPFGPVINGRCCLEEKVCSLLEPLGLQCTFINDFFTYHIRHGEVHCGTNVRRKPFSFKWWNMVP
TCR-CD3 inh – inhibitors of human TCR-CD3 interaction; TAMRA-labeled TCR probe fluorescence, biochemical; inhibition, % at 9.4 µM; 0.37% of 360,000 active; AID 651800; in the data active means inhibition above about 19%;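 further: recombinant mutant TCR 2C K166C tagged with TAMRA read by polarization; 0% = receptor in buffer alone and 100% = receptor with positive control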
PME-1 primary – PME-1 (human) inhibition. Q9Y570. recombinant PME-1, FP-Rh probe fluorescence polarization. inhibition, % at 5.9 µM. 0.53% of 320,000 active;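 active means inhibition above the campaign mean of all compounds plus 3 SD, cut at about 26% in these data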;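 further: competitive labeling of PME-1 active site by serine hydrolase directed probe; 0% = PME-1 with DMSO and 100% = wells lacking PME-1 enzyme; inhibitors block probe labeling so polarization falls and inhibition rises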
SIAE inh – inhibitors of human sialic acid acetylesterase SIAE; Q9HAT2; SIAE FP-Rh probe binding, fluorescence polarization; inhibition, % at 9.66 µM; 0.69% of 370,000 active; AID 1053197;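 active means inhibition above a cutoff: mean of compounds within the control limits plus 3 SD of those, cut at about 17% in these data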;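 further: 0% = plate median of compound wells and 100% = probe without SIAE protein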
PRMT1 inh conf – confirmation of human PRMT1 inhibitors. inhibition, % at 2.79 µM. 42% of 3,300 active. shares compounds with PRMT1 FP inh. recombinant His-PRMT1, activity-based probe fluorescence polarization;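 active means mean inhibition across replicates above the hit cutoff derived for the earlier primary screen, cut at about 22% in these data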
* hit, by the source's call; . = not tested or not shown.

SMILES	Fam108B inh	PRMT1 FP inh	PAD4 FP inh	TCR-CD3 inh	PME-1 primary	SIAE inh	PRMT1 inh conf
CN1C(=O)C(CCC(N)=O)NC1=S (centres undefined)	1	4	-3	13	2	0	.
O=C(C=Cc1ccco1)c1ccco1	.	43*	.	1	.	3	11
COC(=O)[C@]12C[C@H](CC(=O)N3CCN(C(=O)c4ccco4)CC3)C(=O)N(Cc3cccc4ccccc34)C1=C[C@H](C(C)(C)C)O[C@@H]2C	.	2	.	.	.	-8	.
Brc1ccc2nc(-c3ccco3)c(Cc3ccccc3)n2c1	.	42*	.	0	.	-4	15
Cc1cc2ccccc2n1CCNC(=O)c1ccc(Br)o1	-4	27*	3	18	0	8	1
COc1ccc(NC(=O)C2CC(=O)n3ncnc3N2)cc1 (centres undefined)	2	1	-3	7	2	-5	.
CC(=O)N1CCCN(S(=O)(=O)c2ccc3c(c2)n(C)c(=O)c(=O)n3C)CC1	.	-5	.	.	.	4	.
CCOC(=O)c1ccc(NC(=S)N2CCSC2c2ccc(Br)cc2)cc1 (centres undefined)	-24	82*	-1	7	-26	6	5
CSc1nc(SCC(=O)NCc2ccco2)c2c3c(sc2n1)COC(C)(C)C3	2	38*	-4	1	-6	-6	7
Cc1ccc([N+](=O)[O-])cc1NC(=O)CSc1nncc2ccccc12	0	-2	-1	4	5	5	.
CC(C)C(=O)N(c1cc2sc(=O)oc2c2ccccc12)S(=O)(=O)c1cccs1	6	81*	11	-5	-1	11	22*
COCCn1c(SCCCC(=O)c2ccc(Br)cc2)nnc1-c1ccncc1	-1	-5	-4	5	-4	-4	.
O=C(CCc1ccccc1)N[C@H]1/C(=N/O)CCC[C@]12C(=O)N(Cc1ccccc1)c1ccccc12	.	2	.	.	.	7	.
C[C@H]1[C@H](N(Cc2cccs2)Cc2cccs2)CC[C@@]23CCCN2C(=O)CCC[C@@H]13	.	-3	.	.	.	3	.
COc1ccc(N(C(C)=O)S(=O)(=O)c2cccs2)cc1	0	-2	4	-1	6	-2	.
O=C(Nc1ccccc1)N1CCc2scc[n+]2-c2ccccc21	4	56*	1	0	3	2	19
Cc1ccc2c(c1)[C@H]1[C@H](CO2)[C@H](c2ccccc2)[C@]2(C)C(=O)N(Cc3ccc(F)cc3)CC(=O)N12	.	38*	3	0	.	-6	11
Cc1ccc(C(=O)CSc2nnc(-c3ccccn3)n2-c2ccccc2)cc1	.	5	.	.	.	-6	.
Cc1ccc(-c2onc3ccc(Cl)cc23)cc1	-7	-1	-3	2	-1	7	.
CC1(C)CC(=O)C(C=Nc2cccnc2)=C(O)C1	7	-5	-2	-2	-9	3	.
Cc1ccc(NC(=O)CC2SC(=O)NC2=O)cc1 (centres undefined)	-2	56*	-5	0	-2	-4	76*
CCc1cc(C(=O)Cc2cnn(-c3ccccc3)c2)c(O)cc1O	1	1	1	4	-5	-1	.
Cc1oc(=O)c(NC(=O)c2ccccc2)cc1C(=O)c1ccccc1	2	56*	0	5	-1	2	11
O=C(CCCCCN1C(=O)C2C3C=CC(C3)C2C1=O)N1CCN(c2ncccn2)CC1 (centres undefined)	.	4	.	.	.	6	.
COc1ccc(-n2c(SCC(=O)Nc3ccc4c(c3)OCO4)nc3sc4c(c3c2=O)CCCC4)cc1	.	1	.	.	.	2	.
SMILES	Fam108B inh	PRMT1 FP inh	PAD4 FP inh	TCR-CD3 inh	PME-1 primary	SIAE inh	PRMT1 inh conf
COCCNc1nc(NCCNC(C)=O)c2sc(-c3ccccc3)cc2n1	.	-8	.	-5	.	4	.
COc1ccc(C2(c3ccc(OC)cc3)NC(=O)N(CC(=O)NC3CCCC3)C2=O)cc1	-1	0	4	1	-6	3	.
C#CCNC(=O)C[C@H]1C(=O)N(CCCOC)C2=CCCC[C@@]21C(=O)OCC	.	0	.	.	.	-1	.
Cc1cc2ccccc2n1CCNC(=O)c1ccccc1	8	3	9	5	1	-2	.
O=C(C1COc2ccccc2O1)N1CCCC1 (centres undefined)	3	-4	-1	-2	0	3	.
Fc1ccc(-c2n[nH]c(=S)n2N=Cc2cccc(OCc3ccccc3)c2)cc1	.	9	.	.	.	-8	.
COc1ccc(C(=O)Nc2ccccc2C(=O)NCCN2CCOCC2)cc1OC	-3	25*	2	8	-4	9	-2
Cc1nc(SCC(=O)c2ccccc2)n[nH]1	3	54*	-3	1	2	2	43*
Cc1[nH]n(-c2ccccc2)c(=S)c1C=Nc1ccc([N+](=O)[O-])cc1	5	87*	1	0	-1	2	96*
COc1ccc(-c2onc3ccc(Cl)cc23)cc1	-3	30*	-1	0	-3	0	13
Cc1cc(C)c(S(=O)(=O)NCC23C=CC(O2)C2C(=O)N(c4ccccc4)C(=O)C23)c(C)c1 (centres undefined)	1	54*	1	2	6	-4	4
COc1cc(/C=N/NC(=O)COc2cccc(F)c2)ccc1OS(=O)(=O)c1ccc(C)cc1	-17	-1	-6	6	-34	-31	.
O=C(CSc1nnc(-c2ccccn2)n1-c1ccccc1)c1ccc(Cl)c(Cl)c1	.	-5	.	.	.	1	.
O=C1CSC(=S)N1/N=C/c1cccnc1	3	48*	6	-6	1	9	8
Cn1c(COc2ccc(Br)cc2)nnc1SC1CCc2ccccc2C1=O (centres undefined)	-2	53*	0	0	5	2	9
O=S(=O)([O-])CCC[n+]1c(SCCCS(=O)(=O)O)sc2ccc(Cl)cc21	1	71*	-3	1	2	6	75*
O=C1C=CC(=O)N1c1ccccc1N1C(=O)C=CC1=O	.	93*	.	-1	.	-2	90*
COC(=O)c1cc(-c2ccc(Oc3ccccc3)cc2)c(=O)n2c1CCC2	.	1	.	.	.	5	.
CCOc1cccc(=O)c2c(C)n(-c3ccc(C(=O)O)cc3)c(C)c12	13	37*	7	13	-15	1	12
Cc1cc(N2CCN(C(=O)Oc3ccc(C(F)(F)F)cc3)CC2)c2ccccc2n1	.	4	.	.	.	0	.
CC(C)NC(=O)CSc1nc2ccccc2n1CC(=O)N(C(C)C)C(C)C	.	3	.	-5	.	1	.
Nn1c(SCC(=O)Nc2ccc(Br)cn2)nnc1-c1n[nH]c2c1CCC2	.	-3	.	.	.	3	.
Cc1cc(SCNC(=O)c2ccccc2)ncn1	1	71*	7	0	3	-2	7
CC(=O)c1ccc(-n2c(CCC(=O)O)ccc2-c2cccs2)cc1	-1	63*	-3	0	0	4	3
